Screens from PubChem BioAssay.
HepG2 tox = kills HepG2 cells in TGF-b inhibitor counter-screen; HepG2 CAGA-GFP viability, ATP luminescence, 18 h; Potency, µM (doses to about 46.1 µM), usual class: cytotoxic; 410,000 tested, 0.76% active; AID 588856
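CellTiter-Glo luminescence gave cytotoxicity after 18 hours at 37 degrees C. The cells were HepG2 CAGA-GFP in 1% FBS DMEM, stimulated with 500 pg/mL TGF-beta after compound addition. %Activity was normalised to no-cell wells (complete cell-killing) and DMSO (no toxicity), and curves were fitted and classified.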
TDP1 cell noCPT = qHTS for Inhibitors of human tyrosyl-DNA phosphodiesterase 1 (TDP1): qHTS in cells in absence of CPT; Potency, µM (doses to about 46.2 µM), hits mostly inhibitors; 420,000 tested, 15% active; DT40 Tdp1-/- hTDP1 cells, no CPT, ATP luminescence, 48 h; AID 686978, 2013; further: nearly all actives have a fitted effect of over 55% in size
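Stably hTDP1-transfected Tdp1-null chicken DT40 cells were treated with library compounds minus camptothecin and grown for at least 48 hr at 37 °C, after which cellular ATP was quantified by luminescence.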
ATXN2 expr inh = inhibitors of ATXN2 expression. HEK-293 ATXN2-luciferase reporter, luminescence, 24 h. Potency, µM (titrated, usually from 57 µM), actives largely listed as inhibitors. 360,000 tested, 0.72% active; further: nearly all actives have a fitted effect of over 55% in size
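ATXN2-luciferase reporter cells (luciferase flanked by upstream and downstream ATXN2 gene portions) were treated 24 h at 37 °C with compounds at up to 57 uM. SteadyGlo luminescence gave expression; GF-AFC fluorescence gave viability.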
TDP1 cell CPT = DT40-hTDP1 cell growth loss with CPT | 420,000 tested, 12% active | AID 686979 | Potency, µM (series often up to 46.2 µM), most hits filed as inhibitors | chicken DT40 Tdp1-/-;hTDP1 cells + 20 nM CPT, ATP luminescence, 48 h; further: nearly all actives have a fitted effect of over 55% in size
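Cell growth measured by CellTiter-Glo luminescence after a minimum 48 h, 37 C compound exposure with 20 nM CPT in Tdp1-knockout DT40 cells stably expressing hTDP1, seeded 400/well; qHTS titration format.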
TGFb SMAD3 inh = blocks TGF-b signaling | HepG2 CAGA-GFP TGF-b/SMAD3 reporter, GFP fluorescence, 18 h; TGF-beta stimulated, 500 pg/mL final | Potency, µM (titrated, usually from 46.1 µM), actives largely listed as inhibitors | 410,000 tested, 1.2% active | AID 588855; further: nearly all actives have a fitted effect of over 65% in size
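HEPG2 CAGA-GFP, 1000 cells/well; 2 h settle, 37 C; cpd via pin tool; TGF-b 500 pg/mL final; 18 h, 37 C; GFP imaging ex488/em500-530; %Activity normalised to -TGF-b and +DMSO controls; CRC fit, curve class.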
ATXN viability = reduces viability in counter-screen for ATXN expression inhibitors; AID 651635; 400,000 tested, 0.49% active; Potency, µM (titrated, usually from 56.7 µM), usual class: cytotoxic; S2 cells (HEK-293 line with an ATXN2-luciferase reporter) viability, CellTiter-Fluor protease fluorescence, 24 h; further: nearly all actives have a fitted effect of over 40% in size
A number is an active result; - = inactive; ? = inconclusive; . = no result given; [ ] = remark or other dose. In the library only some 17% were active in any assay of this set; here they are far more common. The call rests on the fitted dose curve; in most records, active means well fitted curve in the direction sought with a large enough effect; inconclusive means small, poorly fitted or top-dose-only effect, or another doubt; inactive means no such curve, though single readings can be large; an effect the other way counts as inactive or inconclusive.

SMILES	HepG2 tox	TDP1 cell noCPT	ATXN2 expr inh	TDP1 cell CPT	TGFb SMAD3 inh	ATXN viability
Cc1ccc(C)c(OCc2cc(C(=O)N3CCN(C4CCCCC4)CC3)no2)c1	-	?	.	?	-	-
COc1ccc(-c2coc3ccc(OC4OC(COC(C)=O)C(OC(C)=O)C(OC(C)=O)C4OC(C)=O)cc3c2=O)cc1 (stereo not given)	.	1.1µM	.	2.7µM	.	.
COc1ccc(OC)c(CCNC(=O)CS(=O)(=O)Cc2nc(-c3ccc(C)cc3)oc2C)c1	-	?	-	?	-	?
C[C@]12C(=O)N(c3cccc(Cl)c3)C(=O)N1[C@@H]1c3ccccc3OC[C@@H]1[C@H]2c1ccccc1	-	11.6µM	-	14.6µM	-	-
COc1ccc(NC(=O)c2ccc(OCc3c(C)noc3C)c(OC)c2)cn1	-	?	-	-	-	-
CC(=O)N1c2ccc(S(=O)(=O)NCCC(=O)Nc3ccc(Br)c(C)c3)cc2CC1C (stereo not given)	-	5.2µM	-	8.2µM	11µM	?
Cc1c(CCOC(=O)c2cc([N+](=O)[O-])cc([N+](=O)[O-])c2)sc[n+]1CC(=O)c1ccc(Br)cc1	-	?	-[11.3 µM]	?	?	-
COC(=O)c1cc(S(=O)(=O)N2CCN(c3ccc(C)cc3C)CC2)cn1C	-	-	-	?	-	-
FC(F)Oc1ccc(NC(=S)NCc2ccccc2)cc1Cl	-	?	?	16µM	?	-
COCc1cc(NCc2ccc(Cl)cc2)nc(C)n1	-	-	-	-	-	-
CN[C@H](CC(C)C)C(=O)N[C@H]1C(=O)N[C@@H](CC(N)=O)C(=O)N[C@H]2C(=O)N[C@H]3C(=O)N[C@H](C(=O)N[C@@H](C(=O)O)c4cc(O)cc(O)c4-c4cc3ccc4O)[C@H](O)c3ccc(c(Cl)c3)Oc3cc2cc(c3O[C@@H]2O[C@H](CO)[C@@H](O)[C@H](O)[C@H]2O[C@H]2C[C@](C)(N)C(O)[C@H](C)O2)Oc2ccc(cc2Cl)[C@H]1O (stereo not given in full)	.	-	.	-	.	-
Cc1cccc2sc(NC(=O)CSc3nnnn3C)nc12	-	-	-	-	-	-
CC1=CC(C)(C)N(S(=O)(=O)c2ccc(C)cc2)c2ccccc21	-	18.4µM	-	11.6µM	?	-
CC(C)(C)NC(=O)CCSc1nnc(-c2ccco2)o1	-	-	-[11.3 µM]	-	-	-
CCOC(=O)Cn1c(=O)n(CC2CCCO2)c2nc(-c3cc(OC)ccc3OC)nc(C(N)=O)c21 (stereo not given)	-	.	-	.	-	-
Cc1ccc(C(=O)NCC(=O)OCC(=O)c2cccc3ccccc23)cc1	-	-	.	?	-	.
Cc1cccc(-n2ccnc2SCC(=O)Nc2ccc3c(c2)OCCO3)c1	-	?	-	?	-	-
CC(C)CN(/C=N/c1sc2c(c1C#N)CCCCC2)CC(C)C	-	14.6µM	.	20.6µM	-	-
COc1ccc(-c2cn3cc(Br)cnc3n2)cc1	-	?	-	25.9µM	-	-
O=C(CSc1nncs1)Nc1ccc(N2CCCCC2)cc1	-	16µM	-	?	-	?
COc1ccccc1N1CCN(C(=O)[C@@H]2CCCN2C2=NS(=O)(=O)c3ccccc32)CC1	-	-	.	-	-	-
COc1ccc(C(O)c2nc(-c3cccc(O)c3)cs2)cc1 (stereo not given)	-	?	-	?	-	-
CC(C)(C)C(=O)Nc1ccc(/C=C/C(=O)c2ccco2)cc1	-	?	-	?	?	?
Cc1cc(OCC(=O)Nc2cc(-c3nc4ncccc4o3)ccc2C)ccc1Cl	-	?	.	?	-	.
CCOc1ccc(N(C(=O)c2snc(C(N)=O)c2N)C(C(=O)NCC2CCCO2)c2ccc(C)o2)cc1 (stereo not given)	-	?	-	18.4µM	-	-
SMILES	HepG2 tox	TDP1 cell noCPT	ATXN2 expr inh	TDP1 cell CPT	TGFb SMAD3 inh	ATXN viability
COCCCNC1=C(C#N)C(=O)NC(c2cccs2)S1 (stereo not given)	-	-	.	-	-	-
COc1ccccc1OCCCn1c(C2CC(=O)N(c3ccc(F)cc3)C2)nc2ccccc21 (stereo not given)	-	8.2µM	-	?	?	-
OCCC1CN(Cc2cnc(-c3cccc4ccccc34)nc2)CCN1C1CCCCC1 (stereo not given)	-	18µM	.	23µM	-	-
Oc1ccc2ccccc2c1/C=N/c1nc2c(s1)CCCC2	-	29µM	-	?	?	-
COc1ccc(CCN2C(=O)C3C4C=CC(C5CC45)C3C2=O)cc1OC (stereo not given)	-	-	-	-	-	-
O=C(Nc1ccc2c(c1)N(C1CCCC1)C(=O)c1ccccc1S2)c1ccc(F)cc1	-	?	-	23.1µM	-	-
CCCCN1CC(C)(C)[C@H](CC(=O)Nc2ccccc2)C1=O	-	-	-	-	-	-
CC(C)(C)CC(C)(C)Nc1c(-c2ccc(O)cc2)nc2cnccn12	-	26µM	-	18µM	?	-
COc1ccc(C(=O)n2nc(-c3ccccc3)nc2N)cc1OC	-	-	-	-	-	-
CC(C)(C)NC(=O)CSc1nnc(C2CC2)n1Cc1ccccc1	-	-	-	-	-	-
CN(C(=O)CSc1cc(C(=O)c2nccn2C)c2ccccc2n1)c1ccccc1	-	18µM	-	15µM	14µM	?
C=CCn1c2ccccc2c(=O)c2cc(C#Cc3ccccn3)ccc21	-	18µM	-	26µM	?	-
Cc1cc2nc(/N=C(\N)NC(=O)C(C)C)nc(C)c2cc1C	-	?	-	?	-	?
CN1CCN(C(=S)c2ccc(-c3cccc([N+](=O)[O-])c3)o2)CC1	-	23.1µM	-	-	?	-
COc1cc(-c2ccc3cc(OC)c(OC)c(OC)c3c2)cc(OC)c1OC	-	?	.	20.6µM	?	-
N#Cc1ccccc1NC(=O)COC(=O)CN1C(=O)C2CCCCC2C1=O (stereo not given)	-	?	-	?	-	-
CCOC(=O)c1cnn(-c2ccccc2)c1-n1cccc1C(=O)C(=O)Nc1ccccc1C(F)(F)F	-	21µM	-	?	-	-
COc1ccc(C(=O)NCC2Cc3c(F)ccc(-c4nc(C)cnc4C)c3O2)cc1F (stereo not given)	.	-	.	-[9.04 µM]	.	?
O=C(CSc1nc2c([nH]c3ccccc32)c(=O)n1-c1ccc(Cl)cc1)NC1CCCCC1	-	15µM	-	10µM	-	?
Cc1onc(-c2c(F)cccc2Cl)c1C(=O)Nc1cccc2nsnc12	-	3.66µM	-	16.4µM	-	-
CCOc1cc(/C=C(\CC(=O)O)c2nc3ccccc3s2)ccc1OCC(=O)Nc1cccc(C(F)(F)F)c1	-	?	-	?	-	?
N#Cc1nc(-c2cccs2)oc1NCc1ccc2c(c1)OCO2	7.94µM	?	-	-	-	-
CCCSc1nsc(NC(=O)C(c2ccccc2)c2ccccc2)n1	6.3µM	29µM	?	18µM	18µM	-
CCOc1cccc2sc(=NC(=O)CCS(=O)(=O)c3ccc(F)cc3)n(C)c12	-	16µM	-	?	-	-
